Experimental data: PubChem BioAssay (NCI)
About 79,000 compounds went through this panel and 15% of them were active in at least one assay; those are over-represented in the sample as a whole. Rule as the data show it: active = growth inhibition above about 70%; inactive = the rest.

Tests used:
[1] = NCI Yeast Anticancer Drug Screen. Data for the rad50 strain (AID 155);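 also: 0% = growth of vehicle-only cultures of the same strain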; conditions: S. cerevisiae rad50 strain growth inhibition; at 50.0 µM; hits give high values
Procedure, shortened: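 Readout: growth inhibition relative to vehicle-treated cultures. Compound exposure was carried out in a genetically defined yeast strain deficient in DNA damage repair.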

[2] = NCI Yeast Anticancer Drug Screen. Data for the mec2-1 strain (AID 157); conditions: S. cerevisiae mec2-1 strain, at 50.0 µM, hits give high values
Procedure, shortened: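 Growth inhibition is read against vehicle-treated controls after compound exposure of the mec2-1 yeast strain, which is defective in DNA damage repair or cell cycle control.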

[3] = NCI Yeast Anticancer Drug Screen. Data for the sgs1 mgt1 strain (AID 161);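 also: 0% = growth of cultures given vehicle only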; conditions: S. cerevisiae sgs1 mgt1 strain, at 50.0 µM, hits give high values
Procedure, shortened: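 Percent growth inhibition was derived by comparing compound-exposed mutant yeast with vehicle-exposed cultures. The strain carries alterations in DNA damage repair.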

[4] = NCI Yeast Anticancer Drug Screen. Data for the cln2 rad14 strain (AID 165);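 also: 0% = growth equal to vehicle treated cultures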; conditions: S. cerevisiae cln2 rad14 strain, at 50.0 µM, hits give high values
Procedure, shortened: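 Growth inhibition, relative to vehicle-treated controls, is the read-out. The test organism is a yeast strain with defined genetic alterations, cln2 rad14.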

[5] = NCI Yeast Anticancer Drug Screen. Data for the bub3 strain (AID 167); conditions: S. cerevisiae bub3 mutant strain, at 50.0 µM, hits give high values
Procedure, shortened: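 Readout: yeast growth inhibition, expressed relative to vehicle-only wells. The test organism is a mutant strain from a panel with lesions in DNA repair or checkpoint genes.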

[6] = NCI Yeast Anticancer Drug Screen. Data for the mlh1 rad18 strain (AID 175); conditions: S. cerevisiae mlh1 rad18 strain growth inhibition; at 50.0 µM; hits give high values
Procedure, shortened: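 Cells of a genetically altered yeast strain, deficient in DNA damage repair, were treated with compound. Their growth was then compared with that of vehicle-treated cultures to give inhibition.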

Measured: growth inhibition

Cc1c2occc2cc2c1oc(=O)c1cnccc12
inactive: [1] 0.95% | [2] -0.15% | [3] 1.85% | [4] 21.2% | [5] -4.95% | [6] 14.9%

CCCC(O)(Cc1ccccc1)c1ccccc1 (configuration not stated)
inactive: [1] -39% | [2] -25.5% | [3] -15.2% | [4] -3.45% | [5] -15.2% | [6] -14%

CC(C)[N+](=C1O[B-](c2ccccc2)(c2ccccc2)O[B-]1(c1ccccc1)[C+]1CCCCC1)C(C)C (configuration not stated)
inactive: [1] -51.1% | [2] -4.45% | [3] 10.8% | [4] 19.8% | [5] 2.15% | [6] 2.2%

Cc1ccnc(NC(=O)Nc2ccccc2Cl)c1
inactive: [1] 9.65% | [2] 8.15% | [3] 1.3% | [4] 3.15% | [5] 21% | [6] 12%

COc1cc2ccc(=O)oc2cc1O
inactive: [1] 14.6% | [2] 9.35% | [3] 9.05% | [4] 19.4% | [5] 16.4% | [6] 4.05%

CC12CCC(O)CC1=CCC1C2CCC2(C)C1CC1=CC(C#N)C(=O)NC12O (configuration not stated)
inactive: [1] 3.55% | [2] 6.85% | [3] 1.35% | [4] -65.4% | [5] -0.3% | [6] 17.2%

Cc1ccc2c(c1)C(c1cccc3ccccc13)OC2=O (configuration not stated)
inactive: [1] 21.6% | [2] 1.65% | [3] 40.2% | [4] 33.3% | [5] 14.2% | [6] 29.4%

COc1cc(CNc2nc3ccccc3n2Cc2ccccc2)cc(CN2CCOCC2)c1O
inactive: [1] -4.4% | [2] 15.7% | [3] 3.7% | [4] 33.3% | [5] 9.55% | [6] 7.55%

O=C(O)/C=C/c1cnc[nH]1
inactive: [1] -4.9% | [2] -2.3% | [3] -5.65% | [4] 11.9% | [5] 9.65% | [6] -1%

CC(C)[C@@]12O[C@@H]1CC13OC1[C@@H](O)CC[C@@]32O (some centres not stated)
inactive: [1] -16.6% | [2] -1.05% | [3] -2.8% | [4] -27.9% | [5] -6.25% | [6] -20.8%

Cc1cc(C)nc(NC(=O)c2cc(C(=O)O)c(C(=O)Nc3cc(C)cc(C)n3)cc2C(=O)O)c1
inactive: [1] -20.3% | [2] -3.1% | [3] -18.8% | [4] -27.6% | [5] 3.25% | [6] -23.9%

O=c1c2ccccc2ncn1C1OC(CO)C(O)C1O (configuration not stated)
inactive: [1] 17.6% | [2] -19.1% | [3] -13.9% | [4] 4.95% | [5] 6.95% | [6] -2.05%

BrC1C2CC/C=C\CCC12 (configuration not stated)
inactive: [1] 43.9% | [2] 22.7% | [3] 10.9% | [4] 11.6% | [5] 18% | [6] 13.9%

Clc1ccc(N[P+](c2ccccc2)(c2ccccc2)c2ccccc2)cc1.[Cl][Fe]([Cl])([Cl])[Cl]
inactive: [1] 39.3% | [2] 12% | [3] 45.4% | [4] 5% | [5] 5.8% | [6] 17.8%

CCCC1=C(c2ccc(OC)cc2)Cc2cc(OC)ccc21
inactive: [1] -14.9% | [2] -16.9% | [3] -1.05% | [4] -2.4% | [5] 2.1% | [6] 9%

O=S1(=O)OCCOS(=O)(=O)C1(F)Br
inactive: [1] -38.4% | [2] -4.7% | [3] -19.6% | [4] -8% | [5] -20.6% | [6] -29.8%

S=C1SC(=Nc2ccccc2)C(=Nc2ccccc2)N1c1ccccc1
inactive: [1] -21.1% | [2] -15.9% | [3] 6.7% | [4] -37.1% | [5] -19.5% | [6] -20.6%

OC1C/C=C/CCCCC1 (configuration not stated)
inactive: [1] -11% | [2] -5.75% | [3] -3.55% | [4] 1.95% | [5] 3.3% | [6] -4.4%

CC(=O)Nc1cc2ccccc2oc1=O
inactive: [1] -5.5% | [2] -25.1% | [3] -4.65% | [4] 2.25% | [5] -11.8% | [6] 0.75%

O=C1/C(=C/c2ccccc2)SC(=S)N1C1OC(CO)C(O)C(O)C1O (configuration not stated)
inactive: [1] 3.45% | [2] 11.8% | [3] -8.4% | [4] 8.95% | [5] -3.95% | [6] 6.9%

Nc1cc(=O)n(C2OC(CO)C(O)C2O)cn1 (configuration not stated)
inactive: [1] 6.85% | [2] -8.35% | [3] -0.3% | [4] -39.4% | [5] -19.4% | [6] 8.05%

CCOC(=O)NC(=O)c1cn(CCCCCCCCCCC(=O)NCCCN2CCN(CCCNC(=O)CCCCCCCCCCn3cc(C(=O)NC(=O)OCC)c(=O)[nH]c3=O)CC2)c(=O)[nH]c1=O
inactive: [1] -19.2% | [2] 12.9% | [3] -23.8% | [4] -27.4% | [5] 2.25% | [6] -17.6%
